This is an account of results in ChEMBL document CHEMBL4513216, “Probing the Open Global Health Chemical Diversity Library for Multistage-Active Starting Points for Next-Generation Antimalarials” (ACS Infect Dis, 2020).

The campaign covered roughly 68,000 compounds. About 2,700 (4%) showed an effect of 50% or more. Only a selection was taken, and strong results are over-represented in it overall.

For this test, the system named is Plasmodium berghei. The test can be described thus: Screen against P. berghei liver stage (PbLuc), transformed with Luciferase, at 2uM. Conditions: tested at 2 uM. Format: functional, HepG2.
As to `COc1cc(N2CCN(Cc3ccsc3)C(CCO)C2)nc(N)n1` (stereo not drawn), the INHIBITION worked out at 39.92%.
Consider `Cc1nc(CN(C)C2CCCN(c3cccnn3)C2)oc1C` (stereo not drawn), for which the INHIBITION is reported as -6.71%.
In the case of `CC(C)Oc1cc(N2CCC(C(N)=O)CC2)nc(N)n1`, the INHIBITION was 54.41%.
The figure for `O=C(CCc1nc(C2CC2)no1)c1ccc(F)c(F)c1` is -44.84%.
`Cc1nn(C)cc1CN1C[C@H]2CC[C@@H](C1)N(Cc1c(C)noc1C)C2=O`: the INHIBITION was 35.46%.
With `COCCN1CCC2(CCN(c3ncccn3)CC2)C1=O`, the INHIBITION was 0.2%.
`CC(C)c1cccc(CSc2nnc(CN3CCCC3=O)o2)n1`: the INHIBITION worked out at -12.97%.
For the molecule `CO[C@H]1CCN(C(=O)c2ccsc2)[C@@H]2CN(CC3CC3)C[C@H]12`, the INHIBITION turned out to be -1.45%.
In the case of `CSCCNC(=O)c1coc(COc2ccc(F)cc2)n1`, the INHIBITION was 1.88%.
The figure for `OC1(CNc2ccc(F)cc2)CCNCC1` is 8.5%; for `O=C(Cc1ccccn1)N1CCc2nc(-c3cnccn3)nc(O)c2C1` it is 41.31%.
As to `Cc1nc(O)cc([C@@H]2CN(C(=O)C3CC3)C[C@H]2c2ccccc2F)n1`, the INHIBITION is on record as -7.22%.
Regarding `Cc1ccccc1C(NC(=O)CCCS(C)(=O)=O)C(C)(C)C` (stereo not drawn), the INHIBITION is on record as 33.22%.
Regarding `CS(=O)(=O)Cc1ccc(CNC(=O)c2cccnc2O)cc1`, the INHIBITION is listed as -4.5%.
To `Cc1ccc(NC(=O)CN2CCOCC2)c(F)c1` belongs -1.29%; to `COc1ncccc1CN1CCn2c(Cn3cncn3)cnc2C1`, -47.72%; to `COc1c(CNC2CCN(c3ccccn3)CC2)c(C(C)C)nn1C`, -11.2%.
On to `Cc1cn2c(n1)CCC(NC(=O)c1cc(Br)cn1C)C2` (stereo not drawn), for which the INHIBITION is -2.1%.
Turning to `Cc1cc(N2CCC3(CCC(=O)N(CCO)C3)CC2)nc(N(C)C)n1`, the INHIBITION is reported as 19.59%.
With `CC(C)n1nc(CN2CCOCC2)c2c1CN(C(=O)c1ccno1)C2`, the INHIBITION is on record as 29.3%.
`Fc1cnc(N2CCC3(CC2)CC(OCc2cccnc2)CO3)nc1` (stereo not drawn): the INHIBITION was found to be 11.18%.
On to `Cc1ccc2cc(C3(O)CCN(C(=O)CN4CCCC4)CC3)ccc2n1`, for which the INHIBITION was determined as 8.65%.
`CCc1ccsc1C(=O)N1CCN(CC(O)CC)CC1` (stereo not drawn): the INHIBITION turned out to be 56.67%.
As to `Cc1ccc(NC(=O)Cn2ccc3c(=O)n(C)ccc32)cc1F`, the INHIBITION is 41.86%.
For `Cc1cc(C(F)(F)F)nc(CNC(=O)CCC2CCCCN2C)n1` (stereo not drawn), the INHIBITION is 54.77%.
As for `CCn1nccc1S(=O)(=O)N1CCC2(CCCN(C(C)C)C2=O)C1` (stereo not drawn), the INHIBITION is 17.2%.
On to `CCCn1cc(NC2CCSCC2)cn1`, for which the INHIBITION is given as 46.58%.
As to `Cc1nc(C)n(CC2CCCN2Cc2ncc(C(C)(C)C)o2)n1` (stereo not drawn), the INHIBITION turned out to be -39.72%.
Turning to `COc1ccc(NC(=O)CN2CCCCC2C2OCCO2)cc1` (stereo not drawn), the INHIBITION is -13.68%.
`c1ccc(-c2noc(CN3CCOC(Cn4cccn4)C3)n2)nc1` (stereo not drawn): the INHIBITION is listed as 23.71%.
To `CCN(CC)c1ncc(CNCC2CCCn3ccnc32)s1` (stereo not drawn) belongs -6.64%; to `CCOC(=O)CNC(=O)NCc1cc(C)n(-c2ccccc2OC)c1C`, 7.91%; to `CCn1cc(S(=O)(=O)NCC(OC)c2ccccc2)cn1` (stereo not drawn), 58.12%.
As for `O=C(NCc1nnc2n1CCC2)N1CCc2sccc2C1`, the INHIBITION is 15.67%.
As for `Cc1cccc(CN2C[C@@H]3CC[C@H]2CN(Cc2[nH]cnc2C)C3)n1`, the INHIBITION is given as 25.68%.
In the case of `Cc1ncc(C(=O)N2CCCN(Cc3ccccc3F)CC2)c(O)n1`, the INHIBITION worked out at 52.74%.
To `O=C(c1ccsc1)N1CCN2C[C@H](OCc3ccccn3)C[C@H]2C1` belongs 53.08%; to `COCCN1C[C@@H]2CN(Cc3cccc(C)n3)C[C@@H]2C1=O`, 39.92%.
Consider `CC1(C)CN(C(=O)c2ccc3nncn3c2)CCS1`, for which the INHIBITION is recorded as -17.04%.
For the molecule `O=C([C@H]1COC[C@H]2CN(C3CCOCC3)C[C@H]21)N1CCCO1`, the INHIBITION is listed as -17.39%.
In the case of `CC(C)c1ccc(CN2CCN(C(=O)c3cc(C4CC4)[nH]n3)CC2)cc1`, the INHIBITION is on record as 38.87%.
`CSCC(C)(O)CNS(=O)(=O)c1ccc(Br)cc1` (stereo not drawn): the INHIBITION worked out at 9.27%.
As for `CN1CCc2ccc(NCc3cccs3)cc2C1=O`, the INHIBITION came out at 50.59%.
In the case of `CNC(=O)c1ccc(C(=O)N2CCCC(n3cc(C)cn3)C2)cn1` (stereo not drawn), the INHIBITION is reported as 16.64%.
Take `CN(C)C(=O)N1CCc2onc(C(=O)Nc3cccnc3)c2C1`: the INHIBITION is 67.19%.
Regarding `COCCN(CCN(C)C)C(=O)NC1CC1`, the INHIBITION was -25.13%.
`Cc1ccc(N2CCCC(NCc3cccc4c3OCO4)C2)nn1` (stereo not drawn): the INHIBITION was determined as 56.02%.
With `c1cnn(CC2CN(Cc3noc(C4CC4)n3)CCO2)c1` (stereo not drawn), the INHIBITION is -28.51%.
Take `COc1cc(C(=O)N2CCCC2CC(=O)c2cnn(C)c2)ccc1F` (stereo not drawn): the INHIBITION stood at 64.2%.
Regarding `COCCCNC(=O)CN(C)C(C)c1nc(C)no1` (stereo not drawn), the INHIBITION stood at 35.5%.
To `Cc1nc(N2CCN(C(=O)c3ccncc3)CC2)c2c(n1)c(C)nn2C` belongs 4.87%.
The figure for `CSc1nccc(N2CCN(C)C3(CCC(=O)N(CC4CC4)CC3)C2)n1` (stereo not drawn) is 55.4%; for `COc1cc(N2CCC3(CCCN(Cc4ccccn4)C3)C2)ncn1` (stereo not drawn) it is -21.32%; for `O=c1[nH]c(-c2ccc(Cl)cc2)nc2c1CCNC2` it is 57.21%.
Take `Cc1sc(-n2cnnn2)c(C(=O)NC(C)C)c1C`: the INHIBITION was found to be -21.53%.
Regarding `CN(CCc1ccccn1)CCc1nccs1`, the INHIBITION came out at 15.84%.
On to `O=C(NCCNc1ccccn1)Nc1cc(C(F)(F)F)c[nH]c1=O`, for which the INHIBITION worked out at -20.82%.
Take `CS(=O)(=O)N[C@@H]1CN(C(=O)c2cccnc2)[C@@H]2CCCO[C@@H]21`: the INHIBITION is given as -13.61%.
Consider `CC(C)(C)OC(=O)N1CCN(C(=O)c2cnn3c2OCCC3)CC1`, for which the INHIBITION stood at -14.01%.
For `CC(C)OC(=O)CC(NC(=O)CCn1cccn1)c1ccccc1` (stereo not drawn), the INHIBITION is given as 67.28%.
In the case of `CN(Cc1noc(C2CC2)n1)C1CCN(Cc2nc(C3CC3)no2)C1` (stereo not drawn), the INHIBITION is reported as 27.89%.
To `Cc1nn(C)c(Cl)c1C1CCCN1C(=O)c1cnccn1` (stereo not drawn) belongs 3.86%.
For the molecule `CC(C)OCCN1CCc2cncnc2C1`, the INHIBITION is 62.51%.
For the molecule `CCCc1noc(CCCC(=O)N2CCCC2c2cnn(C)c2)n1` (stereo not drawn), the INHIBITION was found to be 54.99%.
Turning to `COCCCNS(=O)(=O)c1cc(C)sc1C`, the INHIBITION was -11.76%.
`CCc1n[nH]c(C(=O)N2CCCC3(CN(C)C(=O)O3)C2)c1C` (stereo not drawn): the INHIBITION turned out to be 51.9%.
To `c1cnc2[nH]c(C3CCNCC3)c(CN3CCOCC3)c2c1` belongs 26.98%.
Regarding `CCS(=O)(=O)N1C[C@H](c2nc(C)no2)C[C@H]2OCC[C@H]21`, the INHIBITION is listed as 63.23%.
Take `CCn1nc(C)c2ncnc(N(C)C)c21`: the INHIBITION was -47.86%.
To `CC(=O)c1ccc(S(=O)(=O)NCc2cccnc2N(C)C)cc1` belongs 4.18%; to `COCC1CN(C(=O)Nc2cc(Cl)cc(Cl)c2)CCO1` (stereo not drawn), 13.12%.
`Cc1ccc(CN2CCCC3(CCCN3S(C)(=O)=O)C2)s1` (stereo not drawn): the INHIBITION stood at 51.26%.
With `Cc1ccc(CCC(C)NC2CCN(C(N)=O)CC2)cc1` (stereo not drawn), the INHIBITION is listed as -5.43%.
Regarding `CC1CN(Cc2noc(C3CC3)n2)CCN1Cc1noc(C2CC2)n1` (stereo not drawn), the INHIBITION was 33.82%.
To `CC[C@H](C)[C@H](NC(=O)Cc1csc(-c2cccc(Cl)c2)n1)C(=O)O` belongs 13.05%; to `COc1cccc(CC2(C(=O)O)CCN(c3ccc(Cl)cn3)CC2)c1`, 7.67%; to `CCN1C(=O)C(c2ccccc2)CC12CCN(Cc1cccnc1)CC2` (stereo not drawn), 52.36%.
As to `Cc1cccc(-n2ncc3c2CCCC3NCC(C)(C)CO)c1C` (stereo not drawn), the INHIBITION was 45.82%.
In the case of `O=C(C1=CCCC1)N1CC[C@]2(C[C@H](OCc3cccnc3)CO2)C1`, the INHIBITION was -8.81%.
Turning to `COCc1cc(CNC(=O)c2c(O)cccc2O)n[nH]1`, the INHIBITION was determined as 30.93%.
`Cc1cccc(O[C@H]2COCCN(Cc3sc(C)nc3C)C2)n1`: the INHIBITION is reported as 17.64%.
Turning to `O=C(O)[C@]12CCCN(Cc3ccsc3)C[C@H]1CN(c1ncccn1)C2`, the INHIBITION was determined as 53.55%.
In the case of `CN(C)C(=O)NC1COC2(CCN(Cc3ccc(Cl)c(F)c3)CC2)C1` (stereo not drawn), the INHIBITION was determined as -8.04%.
As for `COc1nc2c(cc1C(=O)N1CCCOC(CN3CCCC3)C1)CCC2` (stereo not drawn), the INHIBITION is on record as -8.45%.
As for `COC(=O)c1cc(C2CC2)nc2c(C#N)cnn12`, the INHIBITION was 11.95%.
Take `CC(C)(O)CN1CCN(C(=O)c2sccc2C#N)CC1`: the INHIBITION worked out at -29.69%.
The figure for `CNC(=O)c1ccc(S(=O)(=O)NCCc2ccccn2)cc1` is 24.15%; for `CC(C)C(=O)NCCCn1ncc2c(Cl)cccc21` it is -7.01%.
The figure for `CN(C(=O)c1cc(F)ccc1F)[C@@H]1CC[C@@H](O)[C@@H]1O` is 41.21%; for `CN(Cc1ccco1)Cc1cnc2n1CCN(c1ccccn1)CC2` it is -18.6%; for `Cn1cc(CN2CCCC23CCN(C(=O)c2cccn2C)CC3)cn1` it is 1.42%.
To `Cc1nc(NC(=O)c2c(-n3cnnn3)sc3c2CCC3)sc1C` belongs 10.71%.
Turning to `O=C(Cc1ccsc1)NC1CCc2c(ccc(=O)n2CC2CC2)C1` (stereo not drawn), the INHIBITION was 6.85%.
Consider `O=C(CCCC(=O)NCc1cccc(Br)c1)NCCN1CCCC1`, for which the INHIBITION is -32.11%.
In the case of `CC(C(=O)NCc1ccc(F)cc1)N(C)CCN1CCOCC1` (stereo not drawn), the INHIBITION is recorded as 10.71%.
As for `CCNC(=O)N(C)C(c1cccnc1)C(C)C` (stereo not drawn), the INHIBITION is 42.2%.
On to `Cc1ccc(Oc2ncccc2C(=O)N(C)CC2OCCO2)c(C)c1`, for which the INHIBITION is 23.53%.
To `O=C(Cn1cc(C(=O)O)ccc1=O)NCc1ccc(F)c(Cl)c1` belongs 11.14%.
To `Cc1cnn(C2CCCN(C(=O)c3ccc4c(c3)CCC4)C2)c1` (stereo not drawn) belongs 56.02%.
On to `COc1ccc(C2CCN(Cc3cscn3)CC2)cc1`, for which the INHIBITION was found to be 56.84%.
On to `O=C(NCC1Cn2nnc(-c3ccncc3)c2CO1)c1ccsc1` (stereo not drawn), for which the INHIBITION was 31.96%.
Turning to `O=C(NC1CCc2[nH]c(=O)ccc2C1)C1CCOCC1` (stereo not drawn), the INHIBITION came to 0.79%.
The figure for `O=C(COCc1nc(-c2ccncc2)no1)N1CCCCC1` is 27.89%.
